# The campaign covered roughly 330,000 compounds. About 100 (0.03%) were called active. Inconclusive results (about 1%) are left out. What follows is part of a selection rich in actives, with near analogues and random picks from the rest. Values without a mark were called inactive. The call rests on the fitted dose curve; in most records, active means well fitted inhibition curve with a large enough effect; inconclusive means small, poorly fitted or top-dose-only effect; inactive means flat fitted curve, though single readings scatter.
# Test system: Chaperonin Mm-Cpn (Methanococcus maripaludis)
# Assay: Inhibitors of TCP-1 ring complex (TRiC) of Methanococcus maripaludis (MmCpn): qHTS; further: nearly all actives have a fitted effect of over 80% in size;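 on Potency: enzyme at 25 nM with ATP substrate at 10 µM during the reaction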
# Details: purified Mm-Cpn ATPase, ADP Transcreener TR-FRET; series mostly up to 76.9 µM; activity, negative = inhibition: at the top concentration
# Excerpt: The eukaryotic chaperonin TRiC (for TCP-1 ring complex) is an essential and conserved chaperone required for the folding and activation of 10-15% of the proteins encoded by the human genome. […] The TRiC complex consist of two stacked 7-9 membered rings, each containing a central cavity. Substrates are folded within the cavity in an ATP-dependent manner. TRiC is a complex of eight different, essential proteins. As each of the genes encoding the eight subunits is essential for cell viability and no protocol has been developed to over-express this enzyme to high levels. That is why several groups studying the TRiC chaperonin have turned to the archaeal homolog of TRiC, Methanococcus maripaludis (Mm-CPN), and have used this enzyme as a model system for the study of the type II chaperonin family. Small molecule inhibitors of the Mm-CPN enzyme would be extremely useful to study the mechanism of chaperonin activity. Importantly, TRiC and Mm-CPN both require ATP hydrolysis for function. Furthermore, the ATP binding sites are highly conserved among these type II chaperonins. This provides us with an easy, well tested and straightforward assay to identify inhibitors of chaperonin activity. The Mm-CPN assay was developed in 1536-well plate format using the HTRF Transcreener ADP assay kit (Cisbio, Bedford, MA). This assay applied the time resolved fluorescence resonance energy transfer (TR-FRET) principle. ATP in the presence of Mm-CPN is converted to ADP + Pi. An antibody labeled with Eu3+-Cryptate specific and bound to ADP labeled with […] (d2) competes with the unlabeled ADP generated by Mm-CPN. The resulting TR-FRET signal is inversely proportional to the concentration of ADP in the sample. In this assay a reduction in TR-FRET signal is observed with ATP turnover. NIH Chemical Genomics Center [NCGC] NIH Molecular Libraries Probe Centers Network [MLPCN] MLPCN Grant: DA030554-01A1 Assay Submitter (PI): Judith Frydman, Stanford University
# Purified Mm-CPN was supplied by the laboratory of Dr. Judith Frydman. Protein samples were stored at -80C as single use aliquots. Protein was thawed in ambient temperature water bath and placed on ice once thawed. Buffer was prepared fresh day of screen. The buffer composition below was used to prepare the working solution of the Mm-CPN protein and ATP substrate. The buffer is comprised of 30 mM TRIS pH 7.4, 100mM KCl, 5mM MgCl2, and 1mM DTT. A final concentration of 25nM Mm-CPN and 10uM ATP per well were used in the screen. Instructions according to the manufacturer were followed for the ADP Transcreener kit. Used 1536 well Greiner white, medium binding (MB), solid bottom plates. Plates were read on the PerkinElmer EnVision plate reader using Excitation = 320 nm and Emission = […], 665 nm. Protocol- 1.Dispense 1.5ul per well of working [Mm-CPN] = 50nM (or 75 ng / well) 2.Spin plate at 1000 rpm for 30 seconds 3.23nl of compound transferred per well 4.Incubate at 37degC for 10 minutes 5.Dispense 1.5ul per well of working [ATP] = 20uM 6.Incubate at 37degC for 30 minutes 7.Dispense 3ul per well of Anti-ADP Cryptate / ADP-d2 mix (prepared as instructed by Cisbio) 8.Incubate at ambient for 30 minutes 9.Read using EnVision
# On the % scale 0 is the no-effect control and ±100 the full control effect; potency means the concentration at half of the fitted maximal effect.
SMILES,"activity, negative = inhibition",Potency
C=C(C)c1cccc(C(C)(C)NC(=O)NC2CCCC2)c1,3.61%,–
Cc1cc(S(=O)(=O)NCc2ccccn2)c(Cl)cc1Cl,-1.27%,–
COc1ccc2nc(NC3=NCN(CC4CCCO4)CN3)nc(C)c2c1 (stereo not drawn),1.76%,–
O=C(CCc1ccccc1)Nc1ccnn1C1CCN(Cc2ccc(OCCO)cc2)CC1,1.27%,–
CCC1SC(CC)C(=O)N(CC(=O)NC2CCCCC2)C1=O (stereo not drawn),0.875%,–
CC(c1ccccc1)n1c(NCCCn2ccnc2)nc2c1c(=O)[nH]c(=O)n2C (stereo not drawn),0.8%,–
CC(C)CCN1CCN(Cc2ccc(C(F)(F)F)cc2)CC1CCO (stereo not drawn),0.684%,–
CSCCC(NC(=O)c1ccccc1)C(=O)N1CCN(Cc2ccc(Cl)cc2)CC1 (stereo not drawn),0.977%,–
CCN1C(=S)N[C@@H](c2cccc(C(F)(F)F)c2)C(C(=O)OC)=C1C,3.56%,–
COc1cccc(NS(=O)(=O)c2ccc(-c3coc(C)n3)cc2)c1,1.38%,–
COc1cc(C2C(C(=O)c3sc(C)nc3C)=C(O)C(=O)N2CCN(C)C)cc(OC)c1OC (stereo not drawn),-0.311%,–
c1ccc(-c2nnc3n2NC(c2ccc4c(c2)OCO4)S3)cc1 (stereo not drawn),1.41%,–
CN(C(=O)CSc1nnc(C2CC2)n1C)C1CCCc2ccccc21 (stereo not drawn),1.32%,–
Cc1ccc(S(=O)(=O)N2CCCC2C(=O)OCc2nc3sc(C)c(C)c3c(=O)[nH]2)cc1 (stereo not drawn),1.1%,–
CCCCOP(=O)(c1ccc(N(C)C)cc1)C(O)c1cc(OC)ccc1OC (stereo not drawn),2.81%,–
CN(C)CCN=c1cc(-c2ccccc2)oc2ccc(Cl)cc12,-2.28%,–
CC(=O)c1nn(-c2cccc(C(F)(F)F)c2)c(=O)[nH]c1=O,-0.223%,–
NC(=O)CN1CCCC1c1ccc2c(c1)OCCO2 (stereo not drawn),0.0789%,–
Nc1c(Cl)cc(S(N)(=O)=O)cc1S(N)(=O)=O,0.708%,–
CC(=O)NC(NC(=S)Nc1c(C)n(C)n(-c2ccccc2)c1=O)C(Cl)(Cl)Cl (stereo not drawn),0.437%,–
CCN(CC)CCN1C(=O)C(=O)/C(=C(/O)c2cnn(-c3ccccc3)c2C)C1c1cccs1 (stereo not drawn),-1.3%,–
COc1ccccc1-c1sc2ccccc2c1-c1ccc(C(C)=O)cc1,–,31.6 µM (active)
O=C(CSc1ncnc2c1cnn2CCc1ccccc1)Nc1ccc(F)cc1,-0.16%,–
O=C1CC(=O)Nc2cc(S(=O)(=O)N3CCN(c4cccc(C(F)(F)F)c4)CC3)ccc2N1,3.32%,–
Cc1cccc(N2CCN(S(=O)(=O)c3ccc4[nH]c(=O)c(=O)[nH]c4c3)CC2C)c1 (stereo not drawn),-2.27%,–
Cn1c2c(c(=O)n(C)c1=O)C(c1cccc(F)c1)C(C#N)=C(N)O2 (stereo not drawn),-1.49%,–
CCOc1ccccc1N1CCN(C(=O)c2ccc3[nH]c(C)c(C)c3c2)CC1,0.339%,–

SMILES,"activity, negative = inhibition",Potency
CC(=O)c1cn(CCCCCCCCCCn2cc(C(C)=O)c(=O)[nH]c2=O)c(=O)[nH]c1=O,-3.31%,–
CSCC[C@H](NC(=O)CCCn1nnc2ccccc2c1=O)C(=O)O,-0.098%,–
Cn1c2ccc(F)cc2c2nnc(NN)nc21,-3.17%,–
Cc1cc2c(c(=O)n1Cc1ccccc1)C1O[C@](CCCCN3C(=O)c4ccccc4C3=O)(Cc3ccccc31)O2,-15.5% [at 15.4 µM],–
CCn1cc(C(=O)NCc2ccc(OC)cc2OC)c(=O)c2ccc(C)nc21,0.0766%,–
CCOCc1c(C(=O)N2CCN(Cc3ccc(Br)s3)CC2)oc2ccccc12,0.351%,–
O=C(Nc1cccnc1)c1noc2c1CCCCC2,-0.428%,–
CC(C)c1nc2oc3c(N4CCN(C)CC4)ncnc3c2c2c1CCC2,-8.03%,–
CCOC(=O)C1=C(CC)OC(N)=C(C#N)C1c1ccc(F)cc1F (stereo not drawn),-1.36%,–
O.O.O.O=S(=O)([O-])OC[C@H]1O[C@@H](O[C@]2(COS(=O)(=O)[O-])O[C@H](OS(=O)(=O)[O-])[C@@H](OS(=O)(=O)[O-])[C@@H]2OS(=O)(=O)[O-])[C@H](OS(=O)(=O)[O-])[C@@H](OS(=O)(=O)[O-])[C@@H]1OS(=O)(=O)[O-].[Al],0.62%,–
CC(=O)Nc1ccc(Nc2ncnc3c2nnn3Cc2ccccc2Cl)cc1,1.07%,–
Cc1nc(COc2cccc(Cl)c2)sc1C(=O)/C=C/N(C)C,-24.3%,–
CCOc1cc(/C=C(/C#N)c2ccc(Cl)cc2)cc(Cl)c1OCC(=O)O,1.28%,–
CCn1c2ccccc2c2cc(NC(=O)Nc3ccc([N+](=O)[O-])cc3C)ccc21,1.13%,–
CC(OC(=O)Cc1ccc(F)cc1)C(=O)N1CCc2ccccc21 (stereo not drawn),-0.947%,–
CSc1nc(-c2ccco2)nn1C(=O)c1ccccc1Cl,2.44%,–
CC(C)(CNC(=O)Cc1ccc(Cl)cc1Cl)N1CCOCC1,0.0015%,–
Cn1c(=O)c2c(n(Cc3ccccc3)c1=O)NC(=O)C2CC(=O)N1CCc2ccccc2C1 (stereo not drawn),-0.155%,–
Cc1nn(-c2ccccc2)nc1C(=O)OCC(=O)N1CCCCC1C (stereo not drawn),-2.18%,–
Cc1ccccc1NC(=O)CCNS(=O)(=O)c1ccc2[nH]c(=O)oc2c1,-1.52%,–
CC(=O)NS(=O)(=O)c1ccc(NC(=O)/C=C/c2ccccc2Cl)cc1,-0.316%,–
O=C(CN1CCN(C2CCS(=O)(=O)C2)CC1)N1N=C(c2ccc(Cl)cc2)CC1c1ccco1 (stereo not drawn),-0.933%,–
c1csc(-c2nnc(COc3ccc4c(c3)OCO4)o2)c1,0.221%,–
CCc1nn(CCCC(=O)Nc2ccc(C)cc2C)c(=O)c2cc3occc3n12,1.57%,–
CCOC(=O)c1sc(NC(=O)CSc2nc3c(c(=O)n2-c2ccccc2)SCC3)c(C(=O)OCC)c1C,-1.33%,–
NC(=O)C1CCN(c2nc(-c3cccc(F)c3)cs2)CC1,0.604%,–
